In all, about 1,100 compounds went through this assay and fewer than 10 were called active. Roughly 6% stayed inconclusive and do not appear here. Calls come from the whole dose curve; as a rule, active = well fitted cell-killing curve with a large enough effect; inconclusive = small, poorly fitted or top-dose-only effect; inactive = flat fitted curve, though single readings scatter. The list is a sample of the results. A call without a number means that no potency is given here.
Assay: qHTS of Nrf2 Activators: Hit Validation in Cytotox Assay;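 note: compound exposure lasted 24 hours before the ATP readout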
Conditions: Cell viability counter-screen for Nrf2 activator hits; series mostly up to 46.1 µM
From the text: Many diseases have some form of oxidative stress injury and ties to inflammation, causing a host of problems for the patient. The antioxidant response element (ARE) plays an important role in alleviating the harmful effects of oxidative stress. The antioxidant response element (ARE) is a transcriptional regulatory element involved in the activation of genes coding for a number of antioxidant proteins and detoxifying enzymes. These enzymes work in concert to protect tissues from oxidative insults and chemical toxicities in human hepatocytes and immune cells. The protective effects of ARE activation are primarily triggered through Nrf2 (NF-E2-related factor) binding to and activating AREs. It is known that Nrf2 controls the production of over 250 antioxidant and detoxification proteins (Hu et al., 2006), thereby protecting tissues by increasing cellular antioxidant content and suppressing inflammatory signaling pathways. The transcription factor Nrf2 is a central link between oxidative chemicals, such as phenolic antioxidants and electrophilic compounds, and the activation of ARE. Nrf2 levels are constitutively low as a consequence of its interaction with Keap1, which targets its degradation (Zipper and Mulcahy, 2002). Electrophiles react with key cysteine residues in Keap1, releasing Nrf2 and allowing its translocation to the nucleus. Once within the nucleus, Nrf2 complexes with coactivators such as p300, and binds to the AREs to induce gene transcription of cytoprotective enzymes, resulting in the prevention of toxicity. Activation of Nrf2 protects tissues by increasing cellular antioxidant content and suppressing inflammatory signaling pathways. Identifying novel and potent Nrf2 activators by using the AREc32 cell line to detect ARE activation by small molecules will lead to the identification and development of probes to study protective pathways in multiple tissues. These specific probes are essential to study the ARE pathway, and eventually to determine whether this pathway does activate genes that could protect against a host of diseases, including cardiovascular diseases, obesity, diabetes, Alzheimer's, and Parkinson's disease.
This project's aim is to identify novel and potent Nrf2 activators by using the AREc32 cell line to detect ARE activation by small molecules, which will lead to the identification and development of probes to study the ARE pathway. Cytotoxic compounds are flagged as active, and inactivity is desired in this assay.
NIH Chemical Genomics Center [NCGC]
NIH Molecular Libraries Probe Centers Network [MLPCN]
Assay Submitter (PI): Curtis Klaassen, University of Kansas Medical Center
Cell viability after compound treatment was measured using a luciferase-coupled ATP quantitation assay (CellTiter-Glo, Promega) in AREc32_fluc cells. The change of intracellular ATP content indicates the number of metabolically competent cells after compound treatment. AREc32_fluc cells were harvested from T225 flask and resuspended in phenol red free OPTI-MEM medium with 5% FBS. Then 5 microL of 200,000 cells/ml resuspended cells was dispensed into each well of white, solid bottom, 1536-well tissue culture-treated plates using a Multidrop Combi dispenser. After overnight culture at 37 degrees C with 5% CO2, a total of 23 nL of compounds at 7 selected concentrations from the cherry pick or positive control (40 uM stock of CDDO-IM and 2 mM of tBHQ) in DMSO was transferred to each well of the assay plate using a pintool (Kalypsys, San Diego, CA), and the plates were further incubated at 37 degrees C with 5% CO2 for 24 hours. After that, 4 microL of CellTilter-GloTM luminescent substrate mix (Promega) was added to each well. The plate was incubated at room temperature for 30 minutes. The plates were measured on a ViewLux plate reader (PerkinElmer) with clear filter.
In the case of `Cc1ccc(S(=O)(=O)c2nc(S(C)(=O)=O)sc2N2CCC(C)CC2)cc1`, the Potency is reported as “inactive”. For `O=C(N/N=C/c1ccc(-c2cccc([N+](=O)[O-])c2)o1)c1cccs1`, the Potency was “inactive”. In the case of `O=C(/C=C/c1ccco1)Nc1cccc(S(=O)(=O)N2CCOCC2)c1`, the Potency is reported as “inactive”. In the case of `Cc1[nH]c2ccccc2c1N=Nc1ccccc1F`, the Potency is reported as “inactive”. For `CCOc1ccccc1NC(=S)NC(=O)c1ccco1`, the Potency was “inactive”. For `COC(=O)c1sccc1NC(=O)c1cccc(OC)c1`, the Potency was “inactive”. With `CC1CCCCC1NC(=O)COC(=O)c1c2c(nc3ccccc13)/C(=C/c1ccco1)CC2` (stereo not drawn) the Potency was “inactive”. For `O=c1[nH]ncc(N/N=C\c2cccs2)c1Cl`, the Potency was “inactive”. With `Fc1ccccc1-c1nc(-c2ccc(Cl)cc2)no1` the Potency was “inactive”. In the case of `Oc1ccc2ccccc2c1N=Nc1ccccn1`, the Potency is reported as 5.17 µM (active). In the case of `S=C(NNc1ccc2ccccc2c1)NC1CCCCC1`, the Potency is reported as “inactive”. For `Cc1ccc(N=C2NC(=O)S/C2=C\c2ccco2)cc1`, the Potency was “inactive”. In the case of `CCOC(=O)c1c(-c2ccco2)csc1NC(=O)CSc1nnc(N)s1`, the Potency is reported as “inactive”. In the case of `O=[N+]([O-])c1ccc(/C=[N+](\[O-])[C@@H]2CCCC[C@@H]2/[N+]([O-])=C/c2ccc([N+](=O)[O-])o2)o1`, the Potency is reported as 18.4 µM (active). With `COc1ccccc1Nc1nc2ccccc2n2cnnc12` the Potency was “inactive”. For `NC(=O)c1c(NC(=O)c2ccco2)sc2c1CCC2`, the Potency was “inactive”. In the case of `Nc1c(Cl)cc(N=Nc2ccccc2)cc1Cl`, the Potency is reported as “inactive”. For `O=c1cc(-c2ccccc2Cl)oc2c(Br)ccc(O)c12`, the Potency was “inactive”. In the case of `Clc1ccc(Br)cc1-c1nc(-c2ccncc2)no1`, the Potency is reported as “inactive”. With `c1ccc(-c2cc3c(-n4cccc4)ncnc3o2)cc1` the Potency was “inactive”. In the case of `O=C(c1ccccc1)[C@@H]1[C@@H]2C(=O)N(c3ccc(F)cc3)C(=O)[C@@H]2C2CCCN21` (stereo partly drawn), the Potency is reported as “inactive”. In the case of `CCOC(=O)c1ccccc1N/C=C/C(=O)c1cccs1`, the Potency is reported as “inactive”. In the case of `CNc1ccccc(C(=O)/C=C/c2ccccc2OC)c1=O`, the Potency is reported as “inactive”. With `Cc1cc(=O)oc2c(C(=O)/C=C\c3cccs3)c(O)ccc12` the Potency was “inactive”. With `CC(C)CCn1c(O)c(N=Nc2ccccn2)c2ccccc21` the Potency was “inactive”. For `CC1(C)CC[C@]2(C(=O)n3ccnc3)CC[C@]3(C)[C@H](C(=O)C=C4[C@@]5(C)C=C(C#N)C(=O)C(C)(C)[C@@H]5CC[C@]43C)[C@@H]2C1`, the Potency was 8.2 µM (active). For `c1ccc(N2CC3COc4ccccc4C3=N2)cc1` (stereo not drawn), the Potency was “inactive”. In the case of `Cc1sc2c(c1C)C(=O)NC(c1ccccc1F)N2` (stereo not drawn), the Potency is reported as “inactive”. For `O=c1[nH]c(/C(Cl)=C/c2cc(Cl)ccc2O)nc2cc(Cl)ccc12`, the Potency was “inactive”. For `O=C(Nc1ccccn1)c1csc2c1CCCC2`, the Potency was “inactive”. In the case of `O=C(Nc1nc2ccc(F)cc2s1)c1ccc([N+](=O)[O-])o1`, the Potency is reported as “inactive”. For `O=C(Nc1ccccc1[N+](=O)[O-])C1COc2ccccc2O1` (stereo not drawn), the Potency was “inactive”. For `CCOC(=O)COn1c(=O)c(-c2ccco2)[n+]([O-])c2ccccc21`, the Potency was “inactive”. With `O=C(/C=C/c1ccco1)Nc1cccnc1Cl` the Potency was “inactive”. For `c1ccc(-c2nc3c4ccccc4ccn3c2Cc2ccsc2)cc1`, the Potency was “inactive”. In the case of `CN1CCCC1CCNc1ccc2c(=O)c3ccccc3oc2c1` (stereo not drawn), the Potency is reported as “inactive”. For `CCCCn1c(O)c(N=Nc2ccccn2)c2ccccc21`, the Potency was “inactive”. For `COc1ccc(C=O)cc1OS(=O)(=O)c1ccccc1[N+](=O)[O-]`, the Potency was “inactive”. For `O=c1oc2ccccc2cc1-c1nc(-c2cccs2)cs1`, the Potency was “inactive”. With `COc1cc(/C=N/Nc2nc3ccccc3s2)ccc1OC(=O)c1ccccc1F` the Potency was “inactive”. For `O=C(NC(=S)Nc1ccc(Br)cn1)c1cccs1`, the Potency was “inactive”. For `Cc1csc(NC(=O)/C=C/c2ccco2)n1`, the Potency was “inactive”. With `O=C(NC(=S)Nc1nc(-c2ccccc2)cs1)c1cccs1` the Potency was “inactive”. In the case of `O=C(Cn1cnc2scc(-c3cccc([N+](=O)[O-])c3)c2c1=O)NCc1ccco1`, the Potency is reported as “inactive”. In the case of `O=C(Nc1ccccn1)Nc1ccccc1Cl`, the Potency is reported as “inactive”. In the case of `Fc1cc(F)c2nc(Nc3nc4cc5c(cc4s3)OCO5)sc2c1`, the Potency is reported as “inactive”. With `N#CC1CC(c2ccccc2)=NN1c1ccccc1[N+](=O)[O-]` (stereo not drawn) the Potency was “inactive”. For `c1ccc2c(-c3nc4ncccc4o3)cccc2c1`, the Potency was “inactive”. With `COC(=O)c1c(NC(=O)c2ccco2)sc(C)c1C` the Potency was “inactive”. For `Cc1ccc2ccc(C3C(=O)c4ccccc4C3=O)nc2c1`, the Potency was “inactive”. In the case of `O=C(CSc1ccccn1)N/N=C/c1ccccc1[N+](=O)[O-]`, the Potency is reported as “inactive”. For `COC(=O)c1c(NC(=O)/C=C/C(=O)O)sc(C)c1-c1ccc(C(C)C)cc1`, the Potency was “inactive”. For `Cc1c(Cl)cccc1NC(=S)NC(=O)c1ccccc1`, the Potency was “inactive”. In the case of `Cc1ccc(S(=O)(=O)/N=C(/NNC(=O)c2cccc(Cl)c2)c2ccccc2)cc1`, the Potency is reported as “inactive”. In the case of `Clc1nc(-c2ccccc2)cc(-c2ccccc2)n1`, the Potency is reported as “inactive”. With `COc1ccccc1NC(=O)C(=O)Nc1ccccn1` the Potency was “inactive”. With `O=C(/C(C=Nc1ccc(F)cc1)=C(/O)c1ccco1)C(F)(F)F` the Potency was “inactive”. In the case of `Clc1cccc(Cc2c(-c3ccco3)nc3c4ccccc4ccn23)c1`, the Potency is reported as “inactive”. For `CCOC(=O)N/N=C\C=C\c1ccco1`, the Potency was “inactive”. For `Cc1ccc([N+](=O)[O-])cc1NC(=O)c1ccc(C(C)(C)C)cc1`, the Potency was “inactive”. With `O=c1c2ccccc2oc2cc(Br)ccc12` the Potency was “inactive”. For `COc1ccc2[nH]c3c(NCc4ccco4)ncnc3c2c1`, the Potency was “inactive”. With `COc1ccccc1C=Cc1ccnc2ccccc12` the Potency was “inactive”. For `NC(=O)c1oc2ccccc2c1NC(=O)c1ccco1`, the Potency was “inactive”. With `O=C(Nc1cc(-c2nc3cc(Cl)ccc3o2)ccc1Cl)c1ccco1` the Potency was “inactive”. In the case of `COc1c(C(=O)Nc2nnc(C3CC3)s2)csc1Cl`, the Potency is reported as “inactive”. In the case of `O=C(/C=C/c1ccccc1Cl)Nc1nc(-c2cccs2)ns1`, the Potency is reported as “inactive”. For `CC(C)Nc1ccc(-c2nc(-c3ccco3)no2)cc1[N+](=O)[O-]`, the Potency was “inactive”. In the case of `COc1ccc([N+](=O)[O-])cc1C1NN=C(c2ccccc2O)S1` (stereo not drawn), the Potency is reported as “inactive”. In the case of `O=C(/C=C/c1ccc2c(c1)OCO2)c1ccc(O)cc1O`, the Potency is reported as “inactive”. With `O=C(N=Nc1c(O)[nH]c2ccc(Br)cc12)c1ccco1` the Potency was “inactive”. In the case of `c1cncc(-c2noc(-c3cccc4ccccc34)n2)c1`, the Potency is reported as “inactive”. In the case of `CS(=O)(=O)Nc1ccc(C(=O)Nc2cccc([N+](=O)[O-])c2)cc1`, the Potency is reported as “inactive”. For `O=C1/C(=C/c2ccccc2O)SC(=S)N1Cc1cccnc1`, the Potency was “inactive”. With `O=C1C(=Cc2ccccc2[N+](=O)[O-])Cc2ccccc21` the Potency was “inactive”. In the case of `O=C1C(Cl)=C(Nc2ccccc2)C(=O)c2ccccc21`, the Potency is reported as 16.4 µM (active). In the case of `Brc1ccccc1/C=N/Nc1ccccn1`, the Potency is reported as “inactive”. For `CN1c2ccsc2/C(=N/Nc2ccccc2)CS1(=O)=O`, the Potency was “inactive”. In the case of `Nc1ccc2c(c1)Cc1c(F)cccc1-2`, the Potency is reported as “inactive”. With `C/C(=N\NC(=O)COc1ccccc1[N+](=O)[O-])c1cccs1` the Potency was “inactive”. For `CC(/C=N/NC(=O)Cc1cccn1C)=C\c1ccco1`, the Potency was “inactive”. With `N#C/C(=C1/C(=O)Nc2ccc(Br)cc21)c1ccccn1` the Potency was “inactive”. For `N#Cc1c(-c2ccco2)cc(-c2ccc(F)cc2)nc1N`, the Potency was “inactive”. In the case of `COc1cccc(-c2nc3n(n2)CCc2ccccc2-3)c1`, the Potency is reported as “inactive”. With `O=C(Nc1ccccn1)c1ccc(Cl)c([N+](=O)[O-])c1` the Potency was “inactive”. With `O=C(N/N=C\c1ccco1)Nc1cccc(Cl)c1` the Potency was “inactive”. In the case of `Cn1cnnc1Sc1ccc(/C=C/C(=O)c2ccc(O)cc2)cc1[N+](=O)[O-]`, the Potency is reported as “inactive”. In the case of `C(=Cc1cnnc2ccccc12)c1ccccc1`, the Potency is reported as “inactive”.

Source: PubChem BioAssay AID651595 (National Center for Advancing Translational Sciences (NCATS), 2012)
Potency is the fitted concentration of half-maximal effect.
